Sampled rows, rich in hits. Any-hit rate of the full collection: about 3.6%.
Giardia FBPA inh: qHTS Assay for Inhibitors of Fructose-1,6-bisphosphate Aldolase from Giardia Lamblia; Potency, µM (doses to about 59.6 µM), for inactives: at the top dose activity, negative = inhibition, usual class: inhibitors; A8B2U2; purified Giardia FBPA; actives 0.71% (n = 290,000); also: nearly all actives have a fitted effect of over 55% in size
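40 nM FBPA preincubated 10 min at RT with compound (up to 57.5 uM final), then substrate plus GAPDH/TPI/NAD/arsenate coupling and diaphorase/resazurin added. Fluorescence read after 20 min at RT, 525/598 nm.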
AmpC detergent: qHTS Inhibitors of AmpC Beta-Lactamase (assay with detergent). actives 0.041% (n = 370,000). AID 485294, 2010. Potency, µM (top dose mostly 114 µM), without a hit: at the highest dose activity change, negative = inhibition, actives largely listed as inhibitors. AmpC hydrolysis of nitrocefin, absorbance 480 nm, 0.01% Triton. P00811;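 also: 0% = no-compound wells and -100% = no-enzyme wells; nearly all actives have a fitted effect of over 25% in size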
Target sequence (P00811 whole entry, looked up): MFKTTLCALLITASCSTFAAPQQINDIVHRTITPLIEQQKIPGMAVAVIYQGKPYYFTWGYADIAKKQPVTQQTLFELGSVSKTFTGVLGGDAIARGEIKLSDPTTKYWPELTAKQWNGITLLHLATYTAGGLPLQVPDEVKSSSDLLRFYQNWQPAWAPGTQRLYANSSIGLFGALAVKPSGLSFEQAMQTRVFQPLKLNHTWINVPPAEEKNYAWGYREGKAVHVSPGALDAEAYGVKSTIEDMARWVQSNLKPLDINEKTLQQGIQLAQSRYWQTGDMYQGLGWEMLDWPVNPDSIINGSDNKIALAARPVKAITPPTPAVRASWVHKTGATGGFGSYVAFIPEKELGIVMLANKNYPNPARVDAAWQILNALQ
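AmpC (5.3 nM in the dispensed reagent) in 20 mM phosphate pH 7.0 with 0.01% (detergent screen) or 0.0001% Triton X-100 was preincubated with compounds for 15 min at room temperature. Nitrocefin was then added from an 800 uM solution, and hydrolysis was followed at 480 nm.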
Sm TGR inh: qHTS Assay for the Inhibitors of Schistosoma Mansoni Peroxiredoxins | Schistosoma mansoni thioredoxin glutathione reductase (TGR), Q962Y6 | purified TGR, DTNB reduction, TNB absorbance 405 nm | Potency, µM (titrated, usually from 114 µM), for inactives: at the top dose activity change, negative = inhibition, hits mostly inhibitors | actives 3% (n = 360,000) | AID 485364, 2010; also: nearly all actives have a fitted effect of over 60% in size
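TGR 20 nM + NADPH 100 uM (dispensed conc.), cpd preinc 15 min RT; start with NADPH (500 uM addition) then DTNB (15 mM addition). Kinetic TNB absorbance, 405 nm filter. Four-parameter Hill fit across titration.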
AmpC inh no detg: qHTS Inhibitors of AmpC Beta-Lactamase (assay without detergent). P00811. AmpC nitrocefin hydrolysis, absorbance 480 nm, 0.0001% Triton. Potency, µM (series often up to 57.1 µM), for the others: at the highest dose activity change, negative = inhibition, usual class: inhibitors. actives 0.52% (n = 330,000);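 also: plate controls were no compound for no effect and no enzyme for full effect; nearly all actives have a fitted effect of over 20% in size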
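AmpC (5.3 nM in the dispensed reagent) in 20 mM phosphate pH 7.0 with 0.01% (detergent screen) or 0.0001% Triton X-100 was preincubated with compounds for 15 min at room temperature. Nitrocefin was then added from an 800 uM solution, and hydrolysis was followed at 480 nm.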
An asterisk follows results filed as active; u = inconclusive; x = no result shown; ! = not active in a repeat. Calls follow the shape of the dose curve; as a rule, active = well fitted curve in the direction sought with a large enough effect; inconclusive = small, poorly fitted or top-dose-only effect, or another doubt; inactive = no such curve, though single readings can be large; an effect the other way counts as inactive or inconclusive. Unless noted, % is scaled to controls: 0 for no effect and ±100 for the full control effect; potency is read from the fitted curve at half-maximal effect.

SMILES	Giardia FBPA inh	AmpC detergent	Sm TGR inh	AmpC inh no detg
CCOC(=O)c1ccc(OCCOc2ccccc2C)cc1	u	3%	0%	-17%
CC1=C(C(=O)Nc2cccc(C(=O)NC3CCCC(C)C3C)c2)SCCO1 (configuration not stated)	x	-6%	-4%	-1%
O=C(OCC(=O)N1CCN(c2ccccc2)CC1)c1nc(Cl)ccc1Cl	x	u	1%	-8%
Cc1c(Cl)cccc1NC(=O)CSc1nc(=O)n(Cc2ccco2)c2c1CCC2	x	-5%	40µM*	x
COc1ccc(CN(C)S(=O)(=O)c2nnc(NC(=O)c3ccccc3OC)s2)cc1OC	-17%	-6%	-12%	20%
COc1cccc(C2CC(=O)N3CN(c4cccc(Cl)c4C)CSC3=C2C#N)c1OC (configuration not stated)	u	u	0%	71%
O=C(Nc1nc(-c2ccccn2)cs1)c1ccc(-c2ccccc2F)o1	x	-3%	25µM*	37%
O=C1CCC(C(=O)Nc2cccc(S(=O)(=O)Nc3ccccc3F)c2)=NN1	x	x	x	-18%
O=C(CCS(=O)(=O)c1cccc2nonc12)NC1CCCCCC1	2%	-6%	45µM*	-20%
O=[N+]([O-])c1c(Nc2ccccc2O)cc(Cl)c2nonc12	-7%	-17%	0.63µM*	32µM*
FC(F)(F)c1ccccc1-c1ccc2ncnc(NCc3cccnc3)c2c1	0%	x	x	x
Cc1ccc(-n2c(C)c([N+](=O)[O-])c3ccc(O)cc32)cc1	-18%	2%	8.9µM*	1%
COc1ccc(C(=O)NC(=S)Nc2ccc(S(=O)(=O)Nc3cc(C)on3)cc2)cc1OC	-16%	4%	18µM*	-47%
Cc1ccc(-n2c(SCC(=O)NCc3ccco3)nc3sc(C)c(C)c3c2=O)cc1	-2%	3%	18%	-13%
O=C(O)CCc1ncc(C(F)(F)F)cc1Cl	-5%	4%	-12%	-6%
Cc1ccc(CN(C(=O)c2ccccc2[N+](=O)[O-])C2CCS(=O)(=O)C2)o1 (configuration not stated)	x	4%	32µM*	-1%
Cc1ccc(/C=C/C(=O)O)cc1S(=O)(=O)NCCCO	-4%	7%	40µM*	-21%
C=CCOC(=O)C1=C(C)OC(N)=C(C#N)C1c1ccoc1 (configuration not stated)	-24%	u	20µM*	-26%
CCn1nnc(NC(=O)c2ccc(-c3ccc(Cl)cc3)o2)n1	2%	-1%	22µM*	-8%
Cc1oc(/N=C/c2ccccc2O)c(C#N)c1C	-27%	6%	-22%	-24%
Cc1ccc2c(C)c(C(=O)N3CCCCC3CO)oc2c1C (configuration not stated)	16%	-13%	-7%	126%
Cc1ccc(CNC(=O)c2cn(C3CCCC3)c(=O)c3c2c2ccccc2n3C)o1	-7%	8%	8.9µM*	x
O=C(CSc1nnc(-c2cnccn2)n1Cc1ccco1)c1ccc(Cl)cc1	-4%	-9%	10µM*	8%
COCCNC(=S)Nc1ccccc1Cc1ccccc1	-3%	-2%	1%	-18%
COc1ccccc1N(C)S(=O)(=O)c1ccc(C(=O)N2CCCC(C(F)(F)F)C2)cc1 (configuration not stated)	x	1%	3%	54%
CN(C)c1ccnc(C(=O)O)c1	-2%	5%	0%	-18%
Cc1cnc(CNC(=O)CC2C(=O)NCCN2Cc2cccc(F)c2F)cn1 (configuration not stated)	-23%	4%	18µM*	-2%
Cc1ccc(-c2nc(CS(=O)CC(=O)NCCCc3ccccc3)c(C)o2)cc1 (configuration not stated)	14%	-1%	35µM*	151%
CC(=O)N(c1nnc(-c2ccc(C)cc2)s1)C1CCCC1	6%	2%	u	-1%

Compound activity from PubChem.
